# The panel holds about 83,000 compounds, 20% with a hit somewhere; the sample as a whole holds those more often.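 Percent growth is the endpoint: 0 to 100 indicates growth inhibition (40 means 60% inhibition), 0 means no net growth, and negative values indicate cell death.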 Unmarked numbers belong to inactive results. The source made the active and inactive calls. Rule for the calls: active = growth percent below 10; inactive = the rest.
# What was measured:
# Experiment in all cases: NCI-60 one-dose screen, 48 h (100 = growth as untreated, 0 = no growth, -100 = all killed)
# DU-145 prostate = conditions: 10 µM
# K-562 leukemia = conditions: 10 µM
# MALME-3M melanoma = conditions: 10 µM
# MDA-MB-231 breast = conditions: 10 µM
# RXF 393 renal = conditions: 10 µM
# SF-268 CNS = conditions: 10 µM
# SF-295 CNS = conditions: 10 µM
# SF-539 CNS = conditions: 10 µM
# UACC-257 melanoma = conditions: 10 µM
# M14 melanoma = conditions: 10 µM
# HCT-15 colon = conditions: 10 µM
# HT29 colon = conditions: 10 µM
# SNB-19 CNS = conditions: 10 µM
# U251 CNS = conditions: 10 µM
# PC-3 prostate = conditions: 10 µM
# SK-MEL-5 melanoma = conditions: 10 µM
# UACC-62 melanoma = conditions: 10 µM unless noted
# SK-MEL-28 melanoma = conditions: 10 µM
# SNB-75 CNS = conditions: 10 µM
# LOX IMVI melanoma = conditions: 10 µM
SMILES,growth (DU-145 prostate) [%],growth (K-562 leukemia) [%],growth (MALME-3M melanoma) [%],growth (MDA-MB-231 breast) [%],growth (RXF 393 renal) [%],growth (SF-268 CNS) [%],growth (SF-295 CNS) [%],growth (SF-539 CNS) [%],growth (UACC-257 melanoma) [%],growth (M14 melanoma),growth (HCT-15 colon) [%],growth (HT29 colon) [%],growth (SNB-19 CNS) [%],growth (U251 CNS) [%],growth (PC-3 prostate) [%],growth (SK-MEL-5 melanoma) [%],growth (UACC-62 melanoma) [%],growth (SK-MEL-28 melanoma) [%],growth (SNB-75 CNS) [%],growth (LOX IMVI melanoma)
COC(=O)/C=C\C(=O)OC,120,107,139,104,110,113,114,103,106,107%,107,103,109,105,93.1,106,101,112,,
O=c1c2ccccc2c(Br)c(Br)c2ccccc12,114,52.6,94.7,115,48,110,99.4,98.6,66.2,5.89% (active),98,,101,91,95.7,109,95.6,106,119,3.1% (active)
CC1CCCC(CC(N)=O)CC1 (centres undefined),117,94.3,107,103,117,104,89.4,98.4,104,108%,107,85,110,99.7,78.8,103,104,119,,101%
CC(=O)N(C)c1ccc([N+](=O)[O-])cc1,122,111,144,102,102,116,107,106,110,108%,102,102,97.5,101,93.5,103,104,114,,
N#Cc1c(N)sc(=S)c2c1CCCC2,113,113,119,111,118,104,110,110,110,116%,104,,105,107,100,114,114,,104,
O=[N+]([O-])c1cccc(C(F)(F)F)c1,120,119,135,98,98.7,102,101,102,97.3,97.9%,93.8,98.7,103,104,94.6,107,101,,,99.7%
CCOc1ccc(/C=C/C(=O)c2ccccc2)cc1,95.1,71.5,108,114,53.4,85.6,111,105,97.7,99.7%,92.4,96.1,92.2,86.7,73.7,99.6,88.9,100,,93.5%
CCC(O)CC(CC)CO (centres undefined),121,105,128,108,119,113,109,99.4,110,102%,104,113,114,111,101,106,112,101,,103%
CCN(CC)CCNc1ccc(CO)c2sc3ccccc3c(=O)c12,39.3,63.4,39.8,50.1,36.6,40.5,44.9,50,11.6,57.5%,27.2,18.1,43.2,32.4,46.1,,30.6,,,28%

# Reference: PubChem BioAssay (NCI)
